The source of these data is PubChem BioAssay (EPA / NIEHS).

The term AC50 denotes the concentration giving half of the maximal activity seen.

The source made the active and inactive calls. How the source made its calls: active means hit-call score of the fitted dose curve at least 0.9, where 1 is the maximum; inactive means score below 0.9.

Test [1] in a line: ATG_E_Box_CIS: Attagene CIS-FACTORIAL HepG2 Assay for human Enhancer Box (E-box) (AID 2282936). Conditions: HepG2 E-box cis-reporter transcription, actives raise or lower the signal. In a few lines:
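DMSO served as negative control and baseline for bidirectional fitting. Human hepatoma HepG2 cells, transiently transfected with cis-reporter constructs, were dosed 24 h; reporter mRNA read by RT-PCR and capillary electrophoresis.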

Test [2] in a line: ATG_M_61_CIS: Attagene CIS-FACTORIAL HepG2 Assay for M61 Transcription Factor (Internal Marker) (AID 2282937). Conditions: HepG2 Attagene CIS-FACTORIAL M61 internal marker reporter; actives raise or lower the signal. The gist of the method:
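Cells were transfected with reporter units under cis-regulatory promoters, treated with chemicals for 24 h, then lysed for RNA. Reporter transcripts were quantified by RT-PCR and capillary electrophoresis, and activity was fitted bidirectionally against DMSO.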

Test [3] in a line: ATG_EGR_CIS: Attagene CIS-FACTORIAL HepG2 Assay for human Early Growth Response 1 (EGR1) (AID 2282938). To be noted: HepG2 Attagene CIS-FACTORIAL EGR reporter mRNA; actives raise or lower the signal. The gist of the method: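 Endogenous TF activity in HepG2 liver cells was gauged through cis-promoter reporter constructs transiently transfected. After 24 h dosing, reporter mRNA was quantified by RT-PCR and capillary electrophoresis, and curves fitted in both directions versus DMSO.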

Test [4] can be described thus: ATG_M_19_CIS: Attagene CIS-FACTORIAL HepG2 Assay for M19 Transcription Factor (Internal Marker) (AID 2282939). Conditions: HepG2 Attagene CIS-FACTORIAL M19 internal marker reporter; actives raise or lower the signal. The gist of the method:
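Background-control endpoint from a multiplexed HepG2 reporter panel. Cells carrying cis-regulated reporter constructs are treated 24 h, then reporter transcripts are amplified, fluorescently labelled and sized by capillary electrophoresis. DMSO defines baseline.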

The nature of test [5]: ATG_ERE_CIS: Attagene CIS-FACTORIAL HepG2 Assay for Estrogen Response Element (ERE) (AID 2282940). To be noted: HepG2 ERE cis-reporter, Attagene RNA transcript; actives raise or lower the signal. The gist of the method: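 Cells used were human hepatoma HepG2, transfected with multiple reporter transcription units under cis-regulatory promoters. Reporter mRNA, read 24 h post-dosing via fluorescent RT-PCR products on capillary electrophoresis, was fitted bidirectionally relative to DMSO.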

Test [6] can be described thus: ATG_Ets_CIS: Attagene CIS-FACTORIAL HepG2 Assay for human Erythroblast Transformation Specific (ETS) (AID 2282941). To be noted: HepG2 ETS cis-reporter transcription, actives raise or lower the signal. In a few lines: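 HepG2 cells transiently transfected with cis-promoter reporter transcription units were dosed for 24 h; reporter mRNA was measured by RT-PCR, 6-FAM primer extension, HpaI digestion and capillary electrophoresis, with bidirectional fitting against DMSO baseline.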

Test [7] has as its target Hepatocyte nuclear factor 3-beta (Homo sapiens) (UniProt Q9Y261). The experiment in a line: ATG_FoxA2_CIS: Attagene CIS-FACTORIAL HepG2 Assay for human Forkhead box A2 (FOXA2) (AID 2282942). Conditions: HepG2 cis-reporter transcription factor activity, 24 h; actives raise or lower the signal. The gist of the method: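 Endogenous transcription factor activity was read in HepG2 cells carrying transiently transfected cis-promoter reporter units. After 24 h dosing, reporter mRNA was quantified by RT-PCR and capillary electrophoresis, and values fitted bidirectionally versus DMSO.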

Test [8] can be described thus: ATG_FoxO_CIS: Attagene CIS-FACTORIAL HepG2 Assay for human Forkhead box O (FoxO) (AID 2282943). To be noted: HepG2 Attagene cis-reporter, FoxO element, mRNA; actives raise or lower the signal. In a few lines: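 Human hepatoma HepG2 cells carry transiently introduced reporter transcription units controlled by cis promoter elements. Chemical treatment lasted 24 h, and mRNA signal was compared with DMSO.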

A short description of test [9]: ATG_GATA_CIS: Attagene CIS-FACTORIAL HepG2 Assay for human GATA Binding Protein (AID 2282944). Conditions: HepG2 GATA cis-element reporter, Attagene multiplex mRNA; actives raise or lower the signal. In a few lines:
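Endogenous transcription factor activity was captured through cis-promoter-driven reporters in transfected HepG2 cells. After 24 h exposure, reporter transcripts were quantified by RT-PCR with fluorescent capillary electrophoresis, and responses fitted both directions against DMSO.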

Test [10] is described as follows: ATG_GLI_CIS: Attagene CIS-FACTORIAL HepG2 Assay for human Zinc Finger Protein GLI1 (AID 2282945). To be noted: HepG2, Attagene cis-factorial reporter mRNA, GLI element; actives raise or lower the signal. The gist of the method: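 Bidirectional curve fits relative to DMSO, using reporter mRNA levels from RT-PCR plus capillary electrophoresis. Cells were HepG2 transiently carrying cis-regulated reporter constructs, harvested 24 h after dosing.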

Chain of Hepatocyte nuclear factor 3-beta (Homo sapiens) (Q9Y261 whole entry, looked up): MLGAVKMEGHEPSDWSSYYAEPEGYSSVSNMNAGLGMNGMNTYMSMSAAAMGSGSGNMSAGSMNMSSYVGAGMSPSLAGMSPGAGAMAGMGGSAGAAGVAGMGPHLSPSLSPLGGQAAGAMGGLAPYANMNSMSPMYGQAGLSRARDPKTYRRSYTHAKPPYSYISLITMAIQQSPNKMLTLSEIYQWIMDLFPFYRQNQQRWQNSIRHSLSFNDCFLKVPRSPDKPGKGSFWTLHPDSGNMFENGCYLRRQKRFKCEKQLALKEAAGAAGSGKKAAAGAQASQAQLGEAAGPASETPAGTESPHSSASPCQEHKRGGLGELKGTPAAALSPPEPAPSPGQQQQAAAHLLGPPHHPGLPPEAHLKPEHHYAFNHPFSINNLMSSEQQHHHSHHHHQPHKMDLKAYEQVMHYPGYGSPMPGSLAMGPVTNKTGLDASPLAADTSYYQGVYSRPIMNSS

As to `CN1[C@@H]2CC(OC(=O)[C@H](CO)c3ccccc3)C[C@H]1[C@@H]1O[C@@H]12` (stereo partly specified), the result in [1], in test [2], in test [3], in test [4], in test [5] and in test [6] was inactive. The result in test [7], in test [8], in test [9] and in [10] was inactive.

For `O=C1O[C@@H]2[C@@H](O)[C@H](O)O[C@@H]2[C@H]1O`, the outcome in test [1], in test [2], in test [3], in test [4], in test [5] and in [6] was inactive. Besides, the result in test [7], in test [8], in [9] and in test [10] was inactive.

On to `Nc1ccc(F)c([N+](=O)[O-])c1`, for which the outcome in test [1], in test [2], in test [3], in [4], in test [5] and in [6] was inactive. For the same compound, the compound was called inactive in test [7], in test [8], in test [9] and in test [10].

Regarding `C#C[C@]1(O)CC[C@H]2[C@@H]3CCC4=Cc5oncc5C[C@]4(C)[C@H]3CC[C@@]21C`, the concentration at half-maximal activity (AC50) in [1] was 53.8 µM (active); in [3] it was 21.9 µM (active); in [5], 0.83 µM (active); in test [6], 26.1 µM (active); in test [8] it was 60.4 µM (active); in test [9], 54.6 µM (active). In addition, in test [10], the AC50 was 60.9 µM (active). Further, the outcome in [2], in [4] and in [7] was inactive.

Consider `c1ccc2sc(SN(C3CCCCC3)C3CCCCC3)nc2c1`, for which the result in test [1], in [2], in test [3], in [4], in test [5] and in [6] was inactive. In addition, the outcome in test [7], in [8] and in [10] was inactive.

In the case of `Cc1ccc2sc3cccc(C)c3c2c1`, the outcome in [1], in test [2], in test [3], in test [4], in test [5] and in test [6] was inactive. In addition, the call in [7], in [8] and in test [10] was inactive.

Consider `O=C1CCc2ccccc2O1`, for which the result in test [1], in test [2], in test [3], in test [4], in test [5] and in test [6] was inactive. The outcome in [7], in [9] and in test [10] was inactive.

In the case of `CCn1c2ccccc2c2cc(N)ccc21`, the outcome in test [1], in test [2], in test [3], in [4], in test [5] and in test [6] was inactive. For the same compound, the outcome in test [8], in [9] and in test [10] was inactive.

Regarding `CC(C)OP(=O)(CP(=O)(OC(C)C)OC(C)C)OC(C)C`, the outcome in test [1], in test [2], in test [3], in [4], in test [5] and in test [6] was inactive. Also, the call in [8], in test [9] and in [10] was inactive.

In the case of `O=C(O)c1cn(C2CC2)c2cc(N3CCNCC3)c(F)cc2c1=O`, the result in test [1], in test [2], in test [3], in test [4], in test [5] and in [6] was inactive. Further, the result in test [7], in test [8], in test [9] and in [10] was inactive.

In the case of `CCN(CC)c1ccc2c(-c3ccccc3C(=O)O)c3ccc(=[N+](CC)CC)cc-3oc2c1`, the result in [1], in test [2], in test [4], in [5], in [6] and in test [8] was inactive. For the same compound, the compound was classed as inactive in test [10]. For the same compound, in [3], the half-maximal activity concentration (AC50) was 135 µM (active).

For `CCCC(=O)C(C)=O`, the result in [1], in test [2], in [3], in test [4], in test [5] and in [6] was inactive. Moreover, the compound was called inactive in test [7], in test [8] and in [10].

For the compound `C=CC(=O)OCC(O)COc1ccccc1` (stereo unspecified), the AC50 in test [1] is 38.8 µM (active); in test [3], 64.3 µM (active); in test [8] it was 25.2 µM (active). Besides, the compound was classed as inactive in test [2], in test [4], in [5], in test [6], in test [7] and in [10].

`CCOC(=S)SSC(=S)OCC`: the result in [1], in test [2], in [3], in test [4], in test [5] and in [6] was inactive. Further, the outcome in test [7], in test [9] and in [10] was inactive.

Turning to `Clc1sc(Cl)c(Cl)c1Cl`, the result in test [1], in test [2], in [3], in [4], in test [5] and in [6] was inactive. Besides, the call in test [7], in test [9] and in [10] was inactive.

`CCC/C=C/C=O`: the result in [1], in test [2], in [3], in test [4], in [5] and in test [6] was inactive. Further, the compound was classed as inactive in test [8], in test [9] and in test [10].

For `Cc1ccc(S)cc1`, the result in [1], in test [2], in [3], in test [4], in test [5] and in test [6] was inactive. Also, the compound was classed as inactive in test [8], in test [9] and in test [10].

For the compound `CCCCCC(=O)OCCc1ccccc1`, the result in test [1], in [2], in test [3], in test [4], in test [5] and in [6] was inactive. Also, the outcome in test [7], in test [9] and in test [10] was inactive.

Turning to `CC(CCO)CCc1ccccc1` (stereo unspecified), the outcome in test [1], in [2], in test [3], in test [4], in [6] and in [8] was inactive. The compound was classed as inactive in test [9] and in [10]. For the same compound, the half-maximal activity concentration (AC50) in test [5] was 24.2 µM (active).

`CC(C)Oc1ccccc1O`: the outcome in test [1], in test [2], in [3], in [4], in test [5] and in test [6] was inactive. Moreover, the compound was called inactive in [8] and in [10].

Consider `CCCCN`, for which the outcome in test [1], in [2], in [3], in [4], in [5] and in [6] was inactive. Further, the compound was called inactive in [7], in test [8] and in [10].

As for `CCCCCCCCC`, the outcome in test [1], in test [2], in [3], in test [4], in test [6] and in test [8] was inactive. Besides, the compound was called inactive in test [9] and in test [10]. The AC50 in test [5] is 63.2 µM (active).

With `c1ccc(CCCc2ccccn2)cc1`, the outcome in [1], in test [2], in [3], in test [4], in [5] and in test [6] was inactive. Further, the outcome in test [8], in [9] and in test [10] was inactive.

As for `CC1=CCC2C(C1)C2(C)C` (stereo unspecified), the result in [1], in [2], in [3], in test [4], in [6] and in test [7] was inactive. The compound was called inactive in test [8] and in test [10]. Also, the half-maximal activity concentration (AC50) in test [5] was 82 µM (active).

As to `C=C(C)[C@@H]1CCC2=CC(=O)C[C@@H](C)[C@]2(C)C1`, the result in test [1], in [2], in [3], in test [4], in test [5] and in [6] was inactive. Besides, the result in test [8], in test [9] and in [10] was inactive.

Consider `O=C(O)COCCN1CCN(C(c2ccccc2)c2ccc(Cl)cc2)CC1` (stereo unspecified), for which the outcome in [1], in test [2], in [3], in test [4], in test [6] and in test [8] was inactive. Further, the compound was called inactive in test [9] and in test [10]. In addition, in test [5], the concentration at half-maximal activity (AC50) is 18.8 µM (active).

`Nc1cc(N)cc(C(=O)O)c1`: the result in test [1], in test [2], in [3], in [4], in test [5] and in test [6] was inactive. The compound was called inactive in test [7], in test [9] and in [10].
